Where “and” joins values, the source holds several entries; their conditions need not be identical. Equal entries are not always repeated. Structures can show the parent of a compound that is named as a salt.
How the values were obtained:
Test in all cases: cell viability relative to vehicle control; higher = less cytotoxic
Details in all cases: 10 µM
[1] = tested on: K562
How it was run: (§1)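 Each screen used CRISPR-edited mutant and wild-type clones from four leukaemia lines. Compounds were acoustically dispensed at a single 10 µM dose, and CellTiter-Glo luminescence was read after 48 h with the supernatant first removed. Viability was analysed in Genedata Screener and given as percent of the on-plate vehicle control.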

[2] = tested on: MARIMO
How it was run: as §1

[3] = tested on: MOLM14
How it was run: as §1

[4] = tested on: OCI-AML2
How it was run: as §1

Row | SMILES | cell viability ([1]; SRSF2 genotype: SRSF2 P95H/wt) | cell viability ([1]; SRSF2 genotype: SRSF2 wt/wt) [%] | cell viability ([2]; SRSF2 genotype: SRSF2 P95H/wt) [%] | cell viability ([2]; SRSF2 genotype: SRSF2 wt/wt) [%] | cell viability ([3]; SRSF2 genotype: SRSF2 P95H/wt) [%] | cell viability ([3]; SRSF2 genotype: SRSF2 wt/wt) [%] | cell viability ([4]; SRSF2 genotype: P95H/wt) [%] | cell viability ([4]; SRSF2 genotype: wt/wt) [%]
1 | O=C(O)c1ccc(CN2CCC(CN[C@@H]3C[C@H]3c3ccccc3)CC2)cc1 | 98.9% and 101% | 95.4 | 92.3 | 91 | 98.7 | 87.2 | 78.3 | 91.6
2 | Cc1ccc2c(c1)C(=O)C1(O)CCN(c3ccccc3)C1=N2 (single isomer, unassigned; (-)) [(-)-Blebbistatin] | 93.5% and 92.5% | 94 | 88.4 | 98.6 | 61.3 | 60.7 | 80.5 | 90.4
3 | C/C=C/c1ccc(OC)cc1 [Trans-Anethole] | 107% and 99.3% | 97.3 | 103 | 102 | 103 | 103 | 92 | 116
4 | COC(=O)C1=CC[C@@]23CC[C@@H]([C@@](C)(/C=C/C=C(\C)C(=O)O)OC2=O)[C@@]3(OC(C)=O)CC1 [Pseudolaric Acid B] | 18.7% and 39.2% | 33.1 | 6.72 | 9.79 | 15.9 | 3.39 | 8.39 | 11.6
5 | COc1ccc([C@@H]2CC(=O)c3c(O)cc(O)cc3O2)cc1O [Hesperetin] | 105% and 99.8% | 100 | 93.3 | 112 | 107 | 108 | 86.7 | 94.8
6 | CC[C@H]1OC(=O)[C@H](C)[C@@H](O[C@H]2C[C@@](C)(OC)[C@@H](O)[C@H](C)O2)[C@H](C)[C@@H](O[C@@H]2O[C@H](C)C[C@H](N(C)C)[C@H]2O)[C@](C)(O)C[C@@H](C)C(=O)[C@H](C)[C@H]2OC(=O)O[C@@]21C [Erythromycin Cyclocarbonate] | 101% and 103% | 92.5 | 98.3 | 101 | 104 | 99.5 | 99 | 101
7 | Nc1ccc(/C=C/C(=O)NCc2cc3cc(-c4ccc(C(=O)N5CCC(F)(F)CC5)cc4)cc(-c4ccc(F)cc4)c3o2)cn1 | 19.8% and 14.3% | 19.1 | 10 | 13.1 | 4.36 | 1.09 | 4.54 | 4.59
8 | O=c1cc(-c2ccc(O)cc2)oc2c([C@@H]3O[C@H](CO)[C@@H](O)[C@H](O)[C@H]3O)c(O)cc(O)c12 [Vitexin] | 109% and 103% | 101 | 108 | 107 | 101 | 105 | 103 | 107
9 | O=C(O)CCn1c2c(c3ccccc31)C[C@H](NS(=O)(=O)c1ccc(F)cc1)CC2 [Ramatroban] | 100% and 101% | 105 | 106 | 108 | 102 | 104 | 101 | 103
10 | COCCCOc1cc(C[C@@H](C[C@H](N)[C@@H](O)C[C@H](C(=O)NCC(C)(C)C(N)=O)C(C)C)C(C)C)ccc1OC [Aliskiren Hemifumarate] | 104% and 99.9% | 95.5 | 92.3 | 101 | 91.8 | 98.7 | 92.5 | 106
11 | C[C@@H](CN1CC(=O)NC(=O)C1)N1CC(=O)NC(=O)C1 [Dexrazoxane] | 113% and 103% | 110 | 88.2 | 96.9 | 89.8 | 97.9 | 96.8 | 99.9
12 | CC1(C)S[C@@H]2[C@H](NC(=O)Cc3ccccc3)C(=O)N2[C@H]1C(=O)O.CCN(CC)CCOC(=O)c1ccc(N)cc1 [Penicillin G Procaine] | 107% and 104% | 101 | 104 | 118 | 99.7 | 109 | 97.8 | 99.4
13 | N#Cc1c(Oc2ccc(F)c(NC(=O)Cc3cccc(C(F)(F)F)c3)c2)ccc2nc(NC(=O)C3CC3)sc12 | 12.9% and 18.9% | 19 | 40.9 | 36.8 | 36.6 | 25.9 | 31.6 | 36.8
14 | C=C1CC[C@@H]2[C@](C)(CO)[C@H](O)CC[C@@]2(C)[C@@H]1C/C=C1/C(=O)OC[C@H]1O [Andrographolide] | 64.7% and 47.9% | 59.5 | 20.5 | 19.6 | 11.1 | 6.73 | 23.4 | 22.4
15 | C[C@H](CC[C@@]1(O)O[C@H]2C[C@H]3[C@@H]4CC=C5C[C@@H](O[C@@H]6O[C@H](CO)[C@@H](O[C@@H]7O[C@@H](C)[C@H](O)[C@@H](O)[C@H]7O)[C@H](O)[C@H]6O[C@@H]6O[C@@H](C)[C@H](O)[C@@H](O)[C@H]6O)CC[C@]5(C)[C@H]4CC[C@]3(C)[C@H]2[C@@H]1C)CO[C@@H]1O[C@H](CO)[C@@H](O)[C@H](O)[C@H]1O [Protodioscin] | 0.86% and 0.6% | 3.02 | 0.64 | 0.77 | 0.49 | 0.55 | 0.74 | 0.5
16 | COc1cc(C2Oc3ccc(C4Oc5cc(O)cc(O)c5C(=O)C4O)cc3OC2CO)ccc1O (stereo unspecified) [Isosilybin] | 92.6% and 89.8% | 85.4 | 99 | 106 | 104 | 98.9 | 96.8 | 95.3
17 | C#C[C@]1(O)CC[C@H]2[C@@H]3CCC4=CCCC[C@@H]4[C@H]3C(=C)C[C@@]21CC [Desogestrel] | 77.9% and 78.3% | 78.7 | 75.4 | 81.7 | 71.4 | 79.9 | 61 | 63
18 | Cc1ccc(C(C)C)cc1O [Carvacrol] | 100% and 101% | 98.7 | 95.5 | 99 | 99 | 100 | 92.8 | 100
19 | CN(C)C(=O)C(CCN1CCC(O)(c2ccc(Cl)cc2)CC1)(c1ccccc1)c1ccccc1 [Loperamide hydrochloride] | 45.5% and 54.9% | 49.4 | 55.5 | 61.6 | 58.5 | 59.7 | 44.2 | 54.9
20 | Cc1cc2c(C(=O)NCC(C)c3ccccc3)c(O)c(O)cc2c(O)c1-c1c(C)cc2c(C(=O)NCC(C)c3ccccc3)c(O)c(O)cc2c1O (stereo unspecified) [Sabutoclax] | 1.68% and 1.16% | 2.42 | 12.7 | 13.8 | 22.8 | 13.7 | 22.6 | 36
21 | COc1cc2nc(N(C)CCCNC(=O)C3CCCO3)nc(N)c2cc1OC (stereo unspecified) [Alfuzosin hydrochloride (Uroxatral)] | 97% and 98.6% | 95.3 | 91.3 | 98.1 | 96.7 | 97.5 | 90.7 | 103

Row | SMILES | cell viability ([1]; SRSF2 genotype: SRSF2 P95H/wt) | cell viability ([1]; SRSF2 genotype: SRSF2 wt/wt) [%] | cell viability ([2]; SRSF2 genotype: SRSF2 P95H/wt) [%] | cell viability ([2]; SRSF2 genotype: SRSF2 wt/wt) [%] | cell viability ([3]; SRSF2 genotype: SRSF2 P95H/wt) [%] | cell viability ([3]; SRSF2 genotype: SRSF2 wt/wt) [%] | cell viability ([4]; SRSF2 genotype: P95H/wt) [%] | cell viability ([4]; SRSF2 genotype: wt/wt) [%]
22 | Cc1cc(NS(=O)(=O)c2ccc(N)cc2)no1 [Sulfamethoxazole sodium] | 107% and 94.7% | 100 | 101 | 110 | 102 | 104 | 93.1 | 109
23 | Cc1ccc2c(=O)c3cccc(CC(=O)O)c3oc2c1C [DMXAA (Vadimezan)] | 90% and 87.7% | 90.5 | 89.9 | 102 | 85.4 | 87.8 | 88.9 | 93.1
24 | Fc1ccc2c(/C=C/c3nn[nH]n3)c[nH]c2c1 | 100% and 102% | 98.6 | 104 | 102 | 94.2 | 96.3 | 102 | 108
25 | N=C(N)N [Guanidine (Aminoformamidine) HCl] | 94.2% and 97% | 103 | 104 | 98.3 | 97 | 98.7 | 102 | 98.1
26 | CN(Cc1cc(Br)cc(Br)c1N)C1CCCCC1 [Bromhexine HCl] | 96.8% and 96.7% | 92.8 | 86.6 | 99.2 | 96.7 | 99.4 | 92.2 | 98.7
27 | CCn1c(=O)c(-c2cc[nH]n2)cc2c(C)nc(N)nc21 | 54.4% and 68.5% | 65.7 | 43.5 | 35.6 | 29.2 | 26.4 | 13.8 | 20.5
28 | CC(=O)OCC1=C(C(=O)O)N2C(=O)C(NC(=O)CSC(=NC(C)C)NC(C)C)C2SC1 (stereo unspecified) [Cefathiamidine] | 103% and 98.2% | 103 | 103 | 110 | 96.1 | 104 | 102 | 113
29 | O=c1c(-c2ccc(O)cc2)coc2cc(O[C@@H]3O[C@H](CO)[C@@H](O)[C@H](O)[C@H]3O)cc(O)c12 [Genistin (Genistoside)] | 95.5% and 108% | 94.7 | 94.6 | 98 | 89 | 99.7 | 92.1 | 93.4
30 | C/C=C/C=C/C(=O)O [Sorbic acid] | 92.4% and 92.8% | 92.6 | 90.7 | 99.1 | 99.3 | 101 | 106 | 106
31 | CC(=O)c1ccc(O)cc1O [2,4-Dihydroxyacetophenone] | 100% and 87% | 86.2 | 93.5 | 99.8 | 96 | 94.1 | 92.3 | 94.8
32 | CCC1CC(=Cc2cccnc2)C(=O)C(=Cc2cccnc2)C1 (stereo unspecified) | 21.1% and 19.7% | 17.9 | 0.77 | 0.8 | 0.49 | 0.29 | 0.25 | 0.31
33 | O=C(Nc1ccc(OC(F)(F)Cl)cc1)c1cnc(N2CC[C@@H](O)C2)c(-c2cc[nH]n2)c1 [Asciminib (ABL001)] | 12.7% and 19% | 17.1 | 68.4 | 64.5 | 92 | 87.7 | 41.2 | 55
34 | COc1cc(CO)ccc1O [Vanillyl Alcohol] | 97.3% and 89.7% | 88.8 | 94.9 | 100 | 92.1 | 95.9 | 92.4 | 91.7
35 | CCN(CC)c1ccc2cc(-c3nc4ccccc4s3)c(=O)oc2c1 [Coumarin 6] | 106% and 105% | 102 | 106 | 112 | 108 | 107 | 101 | 108
36 | Cc1ccc(-c2c(-c3nn(C)c4ncnc(N5CC[C@H](N6CCCCC6)C5)c34)cnn2C)cc1 | 92.8% and 98% | 105 | 96.5 | 98.5 | 95.1 | 101 | 103 | 102
37 | CCCc1nc2c(C)cc(-c3nc4ccccc4n3C)cc2n1Cc1ccc(-c2ccccc2C(=O)O)cc1 [Telmisartan (Micardis)] | 103% and 107% | 99.5 | 112 | 117 | 110 | 103 | 108 | 128
38 | Cc1ccc2oc(=O)ccc2c1 [6-Methylcoumarin] | 99.5% and 87.8% | 91.3 | 97.3 | 98.6 | 95 | 101 | 91.1 | 107
39 | O=C(O)CC(C(=O)O)n1c(O)c(C2=c3cc(Br)ccc3=NC2=O)sc1=S (stereo unspecified) | 96.1% and 99.4% | 99.6 | 97.7 | 100 | 81.8 | 89.4 | 113 | 103
40 | COc1ccc(C(=O)C2CCN(CC(=O)N(Cc3nc4c(c(=O)[nH]3)COCC4)CC3CC3)CC2)cc1 | 110% and 104% | 102 | 108 | 110 | 109 | 102 | 98.8 | 109
41 | CCN1C(=O)CNc2ncc(-c3ccc(-c4nc[nH]n4)nc3C)nc21 | 13.8% and 18.5% | 23.9 | 27.5 | 27.6 | 9.85 | 11.8 | 8.07 | 16.1
42 | C[C@@H]1CN(c2c(F)c(N)c3c(=O)c(C(=O)O)cn(C4CC4)c3c2F)C[C@H](C)N1 [Sparfloxacin] | 103% | 108 | 99.7 | 104 | 101 | 106 | 109 | 105
